This is an account of results in PubChem BioAssay (Tox21).

Molecules are shown by their SMILES. Inconclusive results are not listed. Active and inactive are the calls of the source. Unless noted, calls follow the shape of the dose curve; as a rule, active = well fitted curve in the direction sought with a large enough effect in the repeat runs; inconclusive = weak or mixed curves; inactive = no such curve, though single readings can be large; an effect the other way counts as inactive or inconclusive.

Test [1] can be described thus: qHTS assay to identify small molecule agonists of the vitamin D receptor (VDR) signaling pathway - cell viability counter screen (AID 743224). Also: series mostly up to about 63 µM; nearly all actives have a fitted effect of over 50% in size. The essentials:
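Here cell health was gauged by luminescent ATP detection (CellTiter-Glo, 30 min RT) in VDR-bla cells that had been incubated with test compounds for 16 h at 37C and 5% CO2.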
On the technique in general: Quantitative high-throughput screening tests each substance at several concentrations.

Test [2] is described as follows: qHTS assay to identify small molecule antagonists of the vitamin D receptor (VDR) signaling pathway - cell viability counter screen (AID 743225). Also: nearly all actives have a fitted effect of over 50% in size. The essentials:
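Read-out: CellTiter-Glo luminescence measured 30 min after reagent addition at room temperature. Cells were VDR-bla HEK 293T exposed 16 h at 37C, 5% CO2, to compound with 3 nM final calcitriol agonist.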

The nature of test [3]: qHTS assay to identify small molecule agonists of the NFkB signaling pathway (AID 1159509; active = well fitted curve in the direction sought with a large enough effect in the signal ratio in the repeat runs, not every such curve was filed as active; the % refers to the signal ratio; also: series mostly up to about 61 µM). The essentials: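 NFkB-bla ME-180 cells carry a beta-lactamase reporter under an NF-kB response element. They were plated overnight, then exposed to compounds for 5 h at 37 C. Read-out is LiveBLAzer FRET after 1.5 hr at room temperature (405 nm excitation; 460/530 nm emission).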
Test [4] can be described thus: qHTS assay to identify small molecule agonists of the NFkB signaling pathway - cell viability counter screen (AID 1159515; calls by dose curve; also: series mostly up to about 61 µM; nearly all actives have a fitted effect of over 55% in size). In a few lines: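 5 hr compound treatment of NFkB-bla ME-180 cells (2,000/well, seeded overnight beforehand), followed by reporter substrate for 1.5 hr. CellTiter-Glo added afterward; luminescence after 30 min RT.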
Test [5] is described as follows: qHTS assay to identify small molecule agonists of the endoplasmic reticulum stress response signaling pathway (AID 1159516; active = well fitted activation curve with a large enough effect in the signal ratio in the repeat runs, not every such curve was filed as active; the % refers to the signal ratio). The essentials:
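Reporter HeLa cells (ESRE-beta-lactamase) underwent 5 hr compound incubation at 37 C and 5% CO2 in quantitative HTS format. Detection followed 2 hr of FRET substrate loading at room temperature.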

In test [6] the target is Nuclear receptor ROR-gamma (Homo sapiens) (UniProt P51449). Put plainly: qHTS assay to identify small molecule antagonists of the retinoid-related orphan receptor gamma (ROR-gamma) signaling pathway (AID 1159521;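 also: CHO cells with doxycycline inducible ROR-gamma driving an RORE luciferase reporter; top concentration of the series differs between compounds; nearly all actives have a fitted effect of over 50% in size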). In a few lines: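 CHO Tet-on RORγ, RORE-luc reporter. Cpd 2 h pre-incubation, then dox hyclate 1 uM final, 16 h, 37 C/5% CO2. ONE-Glo luminescence; decrease = antagonist.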

The nature of test [7]: qHTS assay to identify small molecule agonists of the AP-1 signaling pathway - cell viability counter screen (AID 1159525; calls by dose curve; also: nearly all actives have a fitted effect of over 55% in size). In a few lines: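 AP-1-bla ME-180 cells in Opti-MEM with 0.5% dialyzed FBS, compound exposure 5 h at 37 C in 15-point titration. Viability read in the same wells as ATP content by CellTiter-Glo luminescence, normalised to tetra-n-octylammonium bromide and DMSO controls.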

Test [8] in a line: qHTS assay to identify small molecule agonists of the AP-1 signaling pathway (AID 1159526; calls by dose curve).
Test [9] addresses Retinoic acid receptor RXR-alpha (Homo sapiens) (UniProt P19793). Put plainly: qHTS assay to identify small molecule agonists of the RXR signaling pathway (AID 1159527; calls by dose curve; also: nearly all actives have a fitted effect of over 35% in size; also: potency is read from the fitted curve at half-maximal effect). The essentials: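 Read-out: beta-lactamase FRET ratio (405 nm excitation, 460 and 530 nm emission) after 2 hr substrate loading at room temperature. Cells were RXR-alpha-UAS-bla HEK 293T treated with compounds for 16 hr in 2% charcoal-stripped FBS medium.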

Test [10] is described as follows: qHTS assay to identify small molecule agonists of the RXR signaling pathway - cell viability counter screen (AID 1159529). Also: series mostly up to about 77 µM; nearly all actives have a fitted effect of over 50% in size. In a few lines:
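HEK 293T RXRa-bla cells, 2% CS-FBS; 5 h settle; cpd 16 h 37 C, 5% CO2; CellTiter-Glo 30 min RT, luminescence. Tetraoctyl ammonium bromide as positive control.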

Test [11] is described as follows: qHTS assay to identify small molecule agonists of the endoplasmic reticulum stress response signaling pathway - cell viability counter screen (AID 1159517; calls by dose curve). In a few lines: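 ESRE-bla HeLa cells, 1,500 per well, seeded overnight then treated with compounds for 5 hr at 37 C. After the beta-lactamase read, viability in the same wells is measured by CellTiter-Glo luminescence after 30 min at room temperature.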

Test [12] is described as follows: qHTS assay to identify small molecule antagonists of the retinoic acid receptor (RAR) signaling pathway (AID 1159552; also: nearly all actives have a fitted effect of over 50% in size; also: potency is read from the fitted curve at half-maximal effect). In a few lines:
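Cells of the C3RL4 line were seeded, incubated overnight, then dosed with compounds in DMSO followed immediately by retinol (1 uM final). Six hours later luciferase detection reagent went in; signal was measured after 30 min at RT.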

The nature of test [13]: qHTS assay to identify small molecule agonists of the retinoic acid receptor (RAR) signaling pathway (AID 1159553). In a few lines:
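Activation of retinol signaling was monitored via a RARE luciferase reporter in C3RL4 cells. After 6 hr compound treatment at 37 C, detection reagent was added for 30 min at room temperature before luminescence reading.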

A short description of test [14]: qHTS assay to identify small molecule antagonists of the retinoid acid receptor (RAR) signaling pathway - cell viability counter screen (AID 1159551). Also: nearly all actives have a fitted effect of over 35% in size. In a few lines: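 Seed C3RL4 cells; next day add compound, then retinol to 1 uM final; incubate 6 h at 37 C; add CellTiter-Glo; read luminescence after 30 min at RT.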
Test [15] can be described thus: qHTS assay to identify small molecule antagonists of the retinoid-related orphan receptor gamma (ROR-gamma) signaling pathway - cell viability counter screen (AID 1159520). Also: nearly all actives have a fitted effect of over 50% in size. The essentials:
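Tet-on ROR gamma CHO cells were given compounds for 2 hr, then doxycycline hyclate at 1 uM final, and incubated 16 hr at 37 C. Viability was measured as ATP content by CellTiter-Glo luminescence.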

Test [16] can be described thus: qHTS assay to identify small molecule antagonists of the estrogen related receptor (ERR) signaling pathway - cell viability counter screen (AID 1224818).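 Also: series mostly up to about 46 µM; viability measured after 17.5 h of compound exposure.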 In a few lines: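 In the same ERR cell assay, compound-treated wells (17.5 h, 37 C) were multiplexed with a fluorogenic viability reagent, CellTiter-Fluor, read after 30 min to flag cytotoxic substances.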
Test [17] is described as follows: qHTS assay to identify small molecule antagonists of the estrogen related receptor signaling pathway with the pleiotropic PPARgamma coactivator (PGC) cell viability counter screen (AID 1224822; also: series mostly up to about 46 µM). The essentials:
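Compounds in DMSO, with positive and negative controls, were applied to PGC/ERR cells (2,000/well) and left 17.5 h at 37 C before CellTiter-Fluor detection.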

Retinoic acid receptor RXR-alpha (Homo sapiens), sequence (P19793 whole entry, looked up): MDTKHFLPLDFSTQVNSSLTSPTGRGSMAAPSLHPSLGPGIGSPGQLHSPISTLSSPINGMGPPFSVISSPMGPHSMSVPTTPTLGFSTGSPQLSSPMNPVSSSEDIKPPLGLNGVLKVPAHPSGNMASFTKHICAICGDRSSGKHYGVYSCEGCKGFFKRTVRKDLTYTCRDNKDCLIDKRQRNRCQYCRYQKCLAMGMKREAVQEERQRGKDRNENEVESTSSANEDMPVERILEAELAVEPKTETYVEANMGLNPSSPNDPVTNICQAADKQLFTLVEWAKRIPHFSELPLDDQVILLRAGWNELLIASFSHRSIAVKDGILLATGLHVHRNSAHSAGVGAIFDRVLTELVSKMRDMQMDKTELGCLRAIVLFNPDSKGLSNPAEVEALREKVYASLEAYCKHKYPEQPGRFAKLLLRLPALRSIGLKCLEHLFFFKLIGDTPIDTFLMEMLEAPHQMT

`CC(C)N1C(=O)c2ccccc2C1=O`: the compound was classed as inactive in [1], in test [2], in test [3], in [4], in test [5] and in test [7]. Also, the Potency entry in test [6], in [8], in test [9] and in test [10] was “inactive” each time.
With `O=Cc1ccccc1[N+](=O)[O-]`, the compound was called inactive in test [1], in test [2], in test [3], in test [4], in [5] and in test [11]. In test [7], the outcome was inactive. In addition, the Potency entry in test [6], in [8], in test [9] and in [10] was “inactive” each time.
On to `C1C2OC2C2C1C1CC2C2OC12` (stereo not drawn), for which the call in test [1], in test [2], in test [3], in test [4], in test [5] and in test [11] was inactive. The outcome in test [7] was inactive. Moreover, the Potency entry in test [6], in test [8], in test [9], in test [12] and in test [13] was “inactive” in each case.
`Cc1ncc(CSSCc2cnc(C)c(O)c2CO)c(CO)c1O`: the result in [1], in test [2], in test [3], in [4], in test [5] and in [11] was inactive. Besides, the compound was called inactive in test [7] and in [14]. Also, the Potency result in test [6], in [8], in test [9] and in test [10] was “inactive” in each case.
As to `CCCOc1ccccc1-c1nc2n[nH]nc2c(=O)[nH]1`, the compound was classed as inactive in test [1], in test [2], in test [3], in test [4], in [5] and in [7]. The outcome in test [14], in test [16] and in test [17] was inactive. Moreover, the Potency entry in [15], in test [8], in test [10], in [12] and in test [13] was “inactive” throughout.
Turning to `COc1ccc(COC=O)cc1`, the result in [1], in test [3], in test [4], in test [5], in test [11] and in test [7] was inactive. In test [14], the result was inactive. Also, the Potency result in [8], in test [12] and in test [13] was “inactive” in each case.
With `C=CC(=O)N1CCOCC1`, the result in [1], in test [2], in test [3], in test [4], in test [5] and in test [11] was inactive. Moreover, the compound was called inactive in test [7] and in test [14]. The Potency result in test [6], in test [8], in test [9] and in test [10] was “inactive” each time.
On to `O=C(O)Cc1cc(I)c(Oc2cc(I)c(O)c(I)c2)c(I)c1`, for which the compound was classed as inactive in [1], in test [2], in test [3], in test [4], in test [5] and in test [7]. Besides, in test [14], the compound was called inactive. Also, the Potency result in test [15], in test [8] and in [13] was “inactive” each time. The Potency in [9] is 15.2 µM (active); in test [12] it was 42.4 µM (active).
Take `C(=C(c1ccccc1)c1ccccc1)c1ccccc1`: the outcome in [2], in test [3], in test [4], in test [5], in [7] and in test [14] was inactive. In addition, the Potency result in [15], in test [6], in [8], in [9], in [12] and in [13] was “inactive” each time.
Take `CCCCCCOC(=O)c1ccccc1O`: the compound was called inactive in test [1], in [2], in [3], in test [4], in test [5] and in [11]. Further, the outcome in test [7] and in test [14] was inactive. Moreover, the Potency entry in [6], in [8], in test [10], in test [12] and in test [13] was “inactive” each time.
